GPT2 inh: inhibitors of human GPT2 alanine aminotransferase; Q8TD30; Recombinant GPT2, coupled pyruvate oxidase/HRP Amplex Red fluorescence; Potency, µM (series often up to 57.7 µM), for inactives: at the top dose activity change, negative = inhibition, actives largely listed as inhibitors; 0.25% of 100,000 active; AID 1671188; note: nearly all actives have a fitted effect of over 60% in size
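GPT2 10ng/uL, a-KG 250uM, L-Ala 2mM, HEPES pH7.5 + 0.0001% Tween; 30 min RT. Then Amplex mix (PO/HRP/ThPP), 30 min RT dark, fluorescence. AOA 50uM used as positive control.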
HEK cytotox: cytotoxic compounds in HEK 293 cells. HEK 293 viability, ATP luminescence (CellTiter-Glo), 48-72 h. Potency, µM (titrated, usually from 115 µM), for the others: at the highest dose activity change, negative = cytotoxicity, most hits filed as inhibitors. 6.6% of 94,000 active; note: nearly all actives have a fitted effect of over 60% in size
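ATP-coupled CellTiter-Glo luminescence served as viability read-out, recorded 10 min after reagent addition at room temperature. HEK 293 cells, 250 cells/well, had been incubated with pintool-transferred compound for 48 or 72 hr at 37 degree Celsius.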
NPR1 antag: antagonists of human natriuretic peptide receptor Npr1 | HEK293 hNpr1 GloSensor cGMP, ANP-stimulated luminescence | Potency, µM (doses to about 46.3 µM), for inactives: top-dose activity change, negative = inhibition, hits mostly inhibitors | 1.6% of 76,000 active | AID 1347048; calls by dose curve; note: nearly all actives have a fitted effect of over 60% in size
Target sequence (P16066 whole entry, looked up): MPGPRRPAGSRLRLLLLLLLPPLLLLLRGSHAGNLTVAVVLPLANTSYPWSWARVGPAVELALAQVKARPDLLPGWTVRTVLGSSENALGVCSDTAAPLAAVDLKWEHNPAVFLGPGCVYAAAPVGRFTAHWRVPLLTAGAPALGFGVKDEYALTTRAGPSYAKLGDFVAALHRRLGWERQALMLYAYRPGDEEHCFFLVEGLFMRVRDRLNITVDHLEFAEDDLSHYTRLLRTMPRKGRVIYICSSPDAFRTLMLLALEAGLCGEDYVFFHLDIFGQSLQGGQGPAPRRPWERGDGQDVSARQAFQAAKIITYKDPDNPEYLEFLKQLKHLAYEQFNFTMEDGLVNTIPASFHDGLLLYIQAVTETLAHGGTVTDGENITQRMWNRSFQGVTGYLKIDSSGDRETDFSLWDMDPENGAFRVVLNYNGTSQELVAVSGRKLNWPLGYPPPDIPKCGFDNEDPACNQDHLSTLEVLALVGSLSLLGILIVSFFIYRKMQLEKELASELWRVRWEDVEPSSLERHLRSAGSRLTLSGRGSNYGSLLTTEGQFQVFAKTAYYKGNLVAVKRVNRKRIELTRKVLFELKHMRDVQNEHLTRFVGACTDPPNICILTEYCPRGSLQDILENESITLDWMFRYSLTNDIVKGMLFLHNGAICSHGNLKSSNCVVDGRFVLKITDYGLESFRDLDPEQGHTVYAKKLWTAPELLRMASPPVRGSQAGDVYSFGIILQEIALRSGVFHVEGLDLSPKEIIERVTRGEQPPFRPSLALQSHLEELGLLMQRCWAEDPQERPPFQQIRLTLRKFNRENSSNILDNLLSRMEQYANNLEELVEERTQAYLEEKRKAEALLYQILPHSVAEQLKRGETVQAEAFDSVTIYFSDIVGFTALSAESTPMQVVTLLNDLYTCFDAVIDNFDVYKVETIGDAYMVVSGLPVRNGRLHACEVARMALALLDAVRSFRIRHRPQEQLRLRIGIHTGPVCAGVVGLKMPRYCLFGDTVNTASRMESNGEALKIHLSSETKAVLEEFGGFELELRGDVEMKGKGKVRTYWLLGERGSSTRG
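Compound pre-incubated 30 min at room temperature on GloSensor-loaded HEK293 cells stably carrying hNpr1 and the pGS-40F cGMP biosensor. Stimulation uses hNppA at 0.1 nM final; luminescence is taken at baseline and 20 min post-agonist.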
FLuc inh: inhibitors of firefly (Photinus pyralis) luciferase | P08659 | purified P. pyralis luciferase, luminescence, biochemical | Potency, µM (titrated, usually from 115 µM), usual class: inhibitors | 2.5% of 76,000 active | AID 1347043; note: nearly all actives have a fitted effect of over 65% in size
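Luminescence read by CCD imager after adding enzyme (10nM final) to wells holding compound, titrated in qHTS. Substrates 10uM each D-luciferin and ATP; buffer 50mM Tris acetate pH 7.5, 10mM Mg acetate, Tween-20, BSA.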
NIH3T3 tox: cytotoxic compounds in NIH 3T3 cells | NIH 3T3 viability, CellTiter-Glo ATP luminescence, 48-72 h | 4.3% of 94,000 active | Potency, µM (top dose mostly 96.7 µM), for the others: top-dose activity change, negative = cytotoxicity, hits mostly inhibitors; note: nearly all actives have a fitted effect of over 55% in size
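First NIH 3T3 cells are plated at 400 cells/well; next compound is pinned in; then plates incubate 48 or 72 hr at 37 °C; finally CellTiter-Glo is added and luminescence read after 10 min.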
Active calls of the source: *; i = inactive; ? = inconclusive; . = not tested or not shown; ! = a repeat was not active; [ ] = dose if it differs, or a comment. Compounds with a hit are over-represented: about 10% of the library has one in this group of screens. Unless noted, calls come from the whole dose curve; as a rule, active = well fitted curve in the direction sought with a large enough effect; inconclusive = small, poorly fitted or top-dose-only effect, or another doubt; inactive = no such curve, though single readings can be large; an effect the other way counts as inactive or inconclusive. % is set by controls: 0 for no effect and ±100 for the full control effect; potency is the fitted concentration of half-maximal effect.

SMILES | GPT2 inh | HEK cytotox | NPR1 antag | FLuc inh | NIH3T3 tox
Cc1nc(-c2ccc(F)cc2)n(CC(=O)Nc2ccc(C(F)(F)F)cc2)c(=O)c1CCO | -2% | ? | -16% | i | ?
CN(C(=O)c1ccc(F)cc1)C1CCCc2ccccc21 (stereo not given) | i | 100µM* | -1%[70.6 µM] | ? | ?
Cn1ncc2c(C(=O)NCCc3ccc(Cl)cc3)cc(C(C)(C)C)nc21 | -10%[88.5 µM] | 40µM*! | . | . | ?
O=C1c2cnc(-c3ccccc3)nc2OCCN1Cc1ccc(F)cc1F | i | 112µM* | -15%[70.6 µM] | i | -34%[138 µM]
COc1ccc(CC(=O)N2Cc3ccccc3CC23CCCN(C(=O)CCN)C3)cc1 (stereo not given) | -21% | -16% | . | . | ?
Clc1ccc(CNc2nc(-c3ccccc3)no2)cc1 | -12% | ? | -30% | 16µM* | ?
O=C(c1cc(C2CC2)nc2c1c(C1CCCN1)nn2-c1ccccc1)N1CCC(F)CC1 (stereo not given) | 4% | ? | . | . | 32µM*
COc1ccccc1-c1ccc(C(=O)N2CCC(C(=O)NCCCc3ccccc3)CC2)cc1 | i | 79µM* | . | . | ?
CCOC(=O)C1CCN(C(=O)Cc2ccc(N(Cc3ccccc3)C(=O)c3ccco3)cc2)CC1 | -1% | 40µM* | -23% | i | ?
O=c1cc(-c2ccccn2)oc2c(Nc3ccccc3)nccc12 | 0%[88.5 µM] | ? | -17%[70.6 µM] | i | ?
Cc1cc(C)c(CNC(=O)c2nc(-c3ccc(CN(C)C)cc3)cc3[nH]ccc23)c(=O)[nH]1 | i | ? | 5%[70.6 µM] | ? | 100µM*
COc1ccc(CN2CCC3(CC2)C(=O)NCN3Cc2ccc(Cl)cc2)cc1 | 4% | 40µM* | -11% | i | ?
O=C(O)Cn1ccc2cc(OCC3CCN(C(=O)C4CCCC4)CC3)cnc21 | -5%[88.5 µM] | 3%[172 µM] | 0%[70.6 µM] | i | 100µM*
CC(C)NC(=O)c1ccc2nnc(-c3cncc(Cl)c3)n2c1 | -16%[88.5 µM] | i | . | . | -10%[138 µM]
COCCN(C)C(=O)C1(C)CN(Cc2ccccc2)Cc2ccc(NCC(C)C)nc21 (stereo not given) | -14%[88.5 µM] | 79µM* | 1%[70.6 µM] | i | ?
Cc1cc(C)cc(NC(=O)c2cc(-c3ccc[nH]3)n[nH]2)c1 | 3% | ? | -3% | 20µM* | ?
FC(F)(F)c1ccc(-c2ncc[nH]2)cc1 | -6%[88.5 µM] | ? | . | . | ?
O=C1Cc2c(-c3cccc4ccccc34)n[nH]c2CN1CCc1ccncc1 | -12%[88.5 µM] | 79µM* | -5%[70.6 µM] | i | ?
COc1ccc(-c2cc(N3CCN(C(=O)c4ccccc4Br)CC3)n[nH]2)cc1 | i | ? | ? | i | ?
O=C(Nc1nccs1)[C@@H]1C[C@@H](c2ccc(F)cc2)N(Cc2ccccc2)C1 | 2%[88.5 µM] | 40µM* | ? | i | ?
CN1c2cc(C(=O)N3CCN(c4cccc(Cl)c4)CC3)ccc2C(=O)N2CCCCC21 (stereo not given) | i | 45µM* | -2% | i | ?
CCC(C)(C)NC(=O)c1ccc(-c2nnc3ccc(NC(=O)C4CC4)cn23)cc1 | i | ? | -6% | i | -23%
O=C(O)c1ccnc(-c2ccnc(NCC(O)c3ccccc3Cl)n2)c1 (stereo not given) | -3% | i | 2% | 32µM* | i
COc1ccccc1NC(=O)N1C[C@@H]2C[C@H](C1)c1c(-c3ccc(NC(C)=O)cc3)ccc(=O)n1C2 | i | -3% | -3% | i | -12%
O=C(c1ccc(Cl)cc1)N1CCN(c2nccc(Nc3ccccc3Cl)n2)CC1 | i | 22µM* | . | . | ?
SMILES | GPT2 inh | HEK cytotox | NPR1 antag | FLuc inh | NIH3T3 tox
Cn1ncc2c(NCCc3nnc(N)s3)nc(-c3ccncc3)nc21 | -6%[11.5 µM] | -10% | 10% | i | -30%
CC(=O)NC1(C)CCCN(Cc2cc(-c3cccc(N(C)C)c3)cs2)C1 (stereo not given) | i | 63µM* | -1%[70.6 µM] | 71µM* | ?
CCCNC(=O)C1CCCCc2nnc(-c3ccccc3)n21 (stereo not given) | i | 1% | . | . | i
Cn1ncc2c(C(=O)NCc3cccnc3)cc(-c3ccc(Cl)nc3)nc21 | i | ? | . | . | 22µM*
O=C(N[C@H]1C[C@H]2C(=O)Nc3ccc(-c4cccs4)cc3C(=O)N2C1)c1ccccc1 | i | 32µM* | ? | i | ?
O=C(NCCOc1cccc2cccnc12)C1CCCN(C2CCCC2)C1 (stereo not given) | 5% | 1% | -1% | i | -11%
O=C(C1CC1)N1CCN(c2nccc(Nc3ccccc3Cl)n2)CC1 | -3% | ? | . | . | 22µM*
O=C(CCC1CCCN(S(=O)(=O)c2cccc(F)c2)C1)NCC1CC1 (stereo not given) | ? | -31% | -30% | i | -24%
O=C(Nc1ccc(Cl)cc1)N1CCCC(C(=O)N2CCC(N3CCOC3=O)CC2)C1 (stereo not given) | 0% | -27% | . | . | -27%
O=C(Nc1cccc(Cl)c1)C1CN(C2CCCCC2)C(=O)N1 (stereo not given) | 1%[88.5 µM] | ? | . | . | ?
CC(C)CN1CCC2(CC1)CC(C(=O)N1CCOCC1)N(C)C2 (stereo not given) | i | -8% | . | . | -22%
Cc1noc(CC2CCOC3(CCN(C(=O)c4cc(-c5ccc(F)cc5)n[nH]4)CC3)C2)n1 (stereo not given) | -13% | ? | -7% | i | -25%
CC(=O)NCCNC(=O)C[C@@H]1CCNC[C@@H]1Cc1cc(-c2ccccc2)on1 | i | i | -1%[70.6 µM] | i | i
Cc1ccc(Nc2ccnc(N3CCCC3C(=O)NCc3ccc(F)cc3)n2)cc1 (stereo not given) | i | ? | . | . | ?
CC1(c2ccccc2)N(Cc2cccnc2)C(=O)OC12CCN(C(=O)c1ccc(F)cc1)CC2 (stereo not given) | i | i | 0% | i | ?
COc1ccc(NC(=O)c2ccc3c(c2)N(C)C2CCCCN2C3=O)cc1 (stereo not given) | -19% | ? | -6% | ? | ?
COc1ccc(-c2cc3c(=O)n(CCNC(=O)c4ccc(C)c(F)c4)ccn3n2)cc1 | i | 3% | -17% | i | -14%
O=C(Nc1ccc(F)cc1)C1CCN(C(=O)c2ncn3c2COC(c2ccc(F)cc2)C3)CC1 (stereo not given) | i | 0% | -13% | 32µM* | -17%
Cc1ccc(C(=O)NC2CCN(c3ccc4nnc(-c5ccccc5)n4n3)CC2)cc1 | . | ? | . | . | -7%

Screens (PubChem BioAssay)
